# Results published in the supplement of paper PMC9794691.
# Test system: PC9
# Assay: area under confluence curve of compound monotherapy; compare to DMSO control AUC of the same experiment (AUC (confluence x time, arbitrary))
# Conditions: 5 nM; DMSO control AUC in same experiment: 29563
# Description: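 compare to DMSO control AUC of the same experiment; Monotherapy arm of the osimertinib DTP screen: EGFR-mutant NSCLC cells were treated with the test compound alone at a fixed dose (highest dose with <50% inhibition of parental cells, or 1 uM), then switched to drug-free medium at the DTP stage. IncuCyte confluence was tracked and AUC computed in Prism. AUC scale depends on experiment duration, so each row carries the same-experiment DMSO control AUC (monotherapy activity = DMSO AUC minus monotherapy AUC). The monotherapy value is shared between screen formats.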
row,SMILES,area under confluence curve
1,NC(=O)Nc1cc(-c2cccc(F)c2)sc1C(=O)N[C@H]1CCCNC1,26800

# Same assay, conditions: 100 nM; DMSO control AUC in same experiment: 20347
row,SMILES,area under confluence curve
1,Cc1nc(Nc2n[nH]c3c2CN(C(=O)N[C@H](CN(C)C)c2ccccc2)C3(C)C)c2sccc2n1,22800

# Same assay, conditions: 300 nM; DMSO control AUC in same experiment: 49143
row,SMILES,area under confluence curve
1,Oc1nc(-c2ccc(C(F)(F)F)cc2)nc2c1CSCC2,49300

# Same assay, conditions: 300 nM; DMSO control AUC in same experiment: 49189
row,SMILES,area under confluence curve
1,Cn1cnc2c(F)c(Nc3ccc(Br)cc3Cl)c(C(=O)NOCCO)cc21 [Selumetinib],49700

# Same assay, conditions: 1000 nM; DMSO control AUC in same experiment: 18733
row,SMILES,area under confluence curve
1,O=C(N[C@@H](C1CC1)C(F)(F)F)c1cc(-c2cnn3cc(-c4ccc(F)cc4)cnc23)cs1,18000

# Same assay, conditions: 1000 nM; DMSO control AUC in same experiment: 20567
row,SMILES,area under confluence curve
1,Cc1nc(N2CCC3(CC2)CO[C@@H](C)[C@H]3N)c(CO)nc1-c1cccc(Cl)c1Cl,20500

# Same assay, conditions: 1000 nM; DMSO control AUC in same experiment: 21678
row,SMILES,area under confluence curve
1,Cc1nc(N2CCC3(CC2)CO[C@@H](C)[C@H]3N)c(CO)nc1-c1cccc(Cl)c1Cl,22100

# Same assay, conditions: 1000 nM; DMSO control AUC in same experiment: 31219
row,SMILES,area under confluence curve
1,CN(C)C/C=C/C(=O)Nc1ccc(C(=O)Nc2cccc(Nc3ncc(Cl)c(-c4c[nH]c5ccccc45)n3)c2)cc1,31000
